Results as given in PubChem BioAssay AID1159580 (chemical genetic matrix, 2015).
Among all 5,500 compounds or so, about 2,000 (36%) were called active. About 18% were inconclusive and are not listed. Cut-off read from the data, not from the text of the source: active = normalized growth mostly below about 0.91 (no sharp cut-off); inconclusive = no clear call, values can overlap the other calls; inactive = mostly above about 0.92. Some of the results follow.

Experiment: chemical genetic growth profiling, strain panel (AID 1159580);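 note: tested at 20 µM; growth read once vehicle control cultures reached saturation at 30 °C; 1 = growth at the plate median or of vehicle wells; lower values mean less growth of the strain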
Conditions: S. cerevisiae deletion strains, growth OD

Measured: normalized growth

FC(F)(F)c1cccc(N2CCNCC2)c1
inactive: locus YAL013W, strain DEP1, hits give low values 1 | locus YAL021C, strain ccr4, hits give low values 0.992 | locus YAL026C, strain drs2, hits give low values 1 | locus YAL030W, strain snc1, hits give low values 0.99 | locus YBL061C, strain skt5, hits give low values 0.992 | locus YBR009C, strain hhf1, hits give low values 0.978 | locus YBR021W, strain FUR4, hits give low values 0.991 | locus YBR023C, strain chs3, hits give low values 0.996 | locus YBR171W, strain sec66, hits give low values 1.01 | locus YBR229C, strain ROT2, hits give low values 1.01 | locus YBR231C, strain swc5, hits give low values 0.99 | locus YBR279W, strain paf1, hits give low values 1 | locus YCL011C, strain gbp2, hits give low values 0.999 | locus YCL016C, strain dcc1, hits give low values 0.991 | locus YCL029C, strain bik1, hits give low values 0.996 | locus YCL061C, strain MRC1, hits give low values 1 | locus YCL069W, strain vba3, hits give low values 1 | locus YCR088W, strain abp1, hits give low values 1.01 | locus YDL005C, strain med2, hits give low values 1 | locus YDL035C, strain GPR1, hits give low values 1 | locus YDL040C, strain nat1, hits give low values 0.988 | locus YDL074C, strain BRE1, hits give low values 0.994 | locus YDL101C, strain DUN1, hits give low values 1 | locus YDL134C, strain PPH21, hits give low values 1.01 | locus YDL185W, strain tfp1, hits give low values 0.994 | locus YDL192W, strain arf1, hits give low values 0.995 | locus YDR001C, strain nth1, hits give low values 1.01 | locus YDR069C, strain doa4, hits give low values 0.973 | locus YDR101C, strain arx1, hits give low values 0.994 | locus YDR137W, strain rgp1, hits give low values 1 | locus YDR159W, strain sac3, hits give low values 0.956 | locus YDR162C, strain NBP2, hits give low values 1.01 | locus YDR195W, strain ref2 0.928 | locus YDR297W, strain sur2, hits give low values 1 | locus YDR318W, strain mcm21, hits give low values 0.989 | locus YDR334W, strain swr1, hits give low values 1.01 | locus YDR335W, strain msn5, hits give low values 0.993 | locus YDR388W, hits give low values 0.977 | locus YDR392W, strain spt3, hits give low values 0.89 | locus YDR502C, strain sam2, hits give low values 0.98 | locus YEL003W, strain gim4, hits give low values 1.01 | locus YEL037C, strain rad23, hits give low values 1 | locus YEL061C, strain CIN8 (second series), hits give low values 1.01 | locus YEL061C, strain CIN8, hits give low values 1.01 | locus YER015W, strain faa2, hits give low values 0.994 | locus YER016W, strain bim1, hits give low values 0.995 | locus YER110C, hits give low values 0.976 | locus YER111C, strain swi4, hits give low values 0.999 | locus YER155C, strain BEM2 (second series), hits give low values 0.93 | locus YER155C, strain BEM2, hits give low values 1.01 | locus YER167W, strain BCK2, hits give low values 1 | locus YFR010W, strain ubp6, hits give low values 1.03 | locus YGL078C, strain dbp3, hits give low values 0.973 | locus YGL086W, strain mad1, hits give low values 0.983 | locus YGL167C, strain pmr1, hits give low values 0.981 | locus YGL173C, strain kem1, hits give low values 1.01 | locus YGL227W, strain vid30, hits give low values 1 | locus YGL240W, strain doc1, hits give low values 0.962 | locus YGL248W, strain PDE1, hits give low values 1.01 | locus YGL253W, strain hxk2, hits give low values 1.02 | locus YGR135W, strain pre9, hits give low values 0.953 | locus YGR229C, strain SMI1, hits give low values 0.987 | locus YGR252W, strain gcn5, hits give low values 0.932 | locus YHR013C, strain ard1, hits give low values 0.961 | locus YHR027C, strain rpn1, hits give low values 0.994 | locus YHR030C, strain SLT2, hits give low values 1.01 | locus YHR079C, strain IRE1 (second series), hits give low values 0.998 | locus YHR094C, strain hxt1, hits give low values 0.992 | locus YHR129C, strain ARP1, hits give low values 1.01 | locus YHR142W, strain chs7, hits give low values 1.02 | locus YHR200W, strain rpn10, hits give low values 0.987 | locus YIL066C, strain RNR3, hits give low values 1.02 | locus YIL073C, strain SPO22, hits give low values 1.08 | locus YIL125W, strain kgd1, hits give low values 0.974 | locus YIR030C, strain dcg1, hits give low values 1 | locus YJL092W, strain hpr5, hits give low values 1.01 | locus YJL095W, strain BCK1 (second series), hits give low values 0.995 | locus YJL095W, strain BCK1, hits give low values 1.02 | locus YJL115W, strain asf1, hits give low values 0.998 | locus YJL129C, strain trk1, hits give low values 1.03 | locus YJL134W, strain LCB3, hits give low values 1 | locus YJL154C, strain vps35, hits give low values 1 | locus YJL164C, strain tpk1, hits give low values 0.993 | locus YJL166W, strain qcr8, hits give low values 0.987 | locus YJL168C, strain set2, hits give low values 0.987 | locus YJL187C, strain SWE1 (second series), hits give low values 1.01
